Data: PubChem BioAssay (NCI)
Several values for one entry are separate records, joined by “and”; a condition that tells them apart may be missing. Identical values can stand only once. This is part of a sample that, as a whole, favours compounds with a hit. Of some 83,000 tested, about 20% had one in any assay.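 48-hour exposure, single concentration, 96-well plates; percent growth endpoint where 0 means no net growth. Active: below 10.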 Activity calls are given as the source filed them.

tested on: HL-60(TB) leukemia; assay: NCI-60 one-dose screen, 48 h (100 = growth as untreated, 0 = no growth, -100 = all killed); settings: 10 µM unless noted

SMILES | growth
COc1cc(/C=C/C(=O)c2c(C)nc3ccccc3c2/C=C/c2ccccc2)cc(OC)c1OC | -6.84% (active)
CCCc1c(C)nc2scc(-c3ccc(Cl)cc3)n2c1=O | 98% (inactive)
Nc1c(Br)cc(Br)cc1-c1n[nH]c(=O)[nH]c1=O | 94.4% (inactive)
O=C1Nc2ccccc2/C1=C\c1nc(-c2ccccc2F)n2ccccc12 | 73.4% (inactive)
COc1ccc2c(c1)C(C)Cc1c(ncnc1-n1c(C)nc3ccccc31)N2C (configuration not stated) | 1.95% (active)
O=C(O)c1ccc(OCc2ccccc2)cc1 | 103% (inactive)
N#Cc1c(N)nc(N)nc1Nc1ccc(Br)cc1 | 93.3% (inactive)
N#Cc1ccc2c(c1)C(=O)c1c-2n(CCCN)c(=O)c2cc([N+](=O)[O-])ccc12 | -91.8% (active)
Cc1n[nH]c(C)c1N=Nc1cccc2c1C(=O)c1ccccc1C2=O | 96.3% (inactive)
CC1SC(=S)N(c2ccc(Cl)cc2)C1=O (configuration not stated) | 82.7% (inactive) and 98.2% (inactive)
CC(C)c1cc(N=O)cc(C(C)C)c1O | 93% (inactive)
COC(=O)c1ccc(CSc2nnc(-c3c(C)nc4ccc(C)cn34)o2)cc1 | 97.5% (inactive)
COc1ccccc1CNCCCN1C(=O)c2ccc3c4c(ccc(c24)C1=O)C(=O)N(CCCNCc1ccccc1OC)C3=O | -67.5% (active)
Cc1cc(S(=O)(=O)/N=C(\N)n2nc(C)c(C)c2C)c(SCc2ccccc2)cc1Cl | 81.9% (inactive)
Cc1ccc(Nc2c(C(N)=O)cnc3ccc(-c4csc(N)n4)cc23)cc1 | 109% (inactive)
Cc1ccc(S(N)(=O)=O)cc1Cl | 79.8% (inactive)
C(#CCN1CCOCC1)CCCN1CCOCC1 | 93% (inactive) and 127% (inactive)
COc1ccc(C2CC(c3cccc(Nc4ccncc4)c3)=NN2c2ccc(Cl)cc2)cc1 (configuration not stated) | -46.5% (active)
Nc1c(C(=O)O)[nH]c(=O)[nH]c1=O | 81.3% (inactive)
COc1ccc(C(O)c2cc3c(N)c(C(=O)Nc4ccccc4)sc3nc2C)cc1 (configuration not stated) | -68.5% (active)
O=C(Nc1cccc(-n2cc(-c3ccncc3)c(-c3ccc(O)c(Cl)c3)n2)c1)Nc1cccc(C(F)(F)F)c1 | -11.6% (active)
CCC(=O)N1C/C(=C/c2ccc(Cl)cc2)C(=O)/C(=C/c2ccc(Cl)cc2)C1 | 4.88% (active)
COc1ccc(NC(=O)c2ccoc2COc2ccccc2)cc1 | 96.9% (inactive)
CCCCCCCCCCCCCCNC(=O)Nc1ccc(Cl)c(Cl)c1 | 79.1% (inactive)
Fc1ccc2[nH]cc(-c3nonc3-c3c[nH]c4ccc(Br)cc34)c2c1 | 34.5% (inactive)
COc1cccc(C2C(C#N)=C(N)Oc3cc(N)ccc32)c1 (configuration not stated) | -19% (active)
Nc1cc(N)c(S(=O)(=O)O)cc1N=Nc1cc([N+](=O)[O-])ccc1O | 92.5% (inactive)
